Measured values as given in the supplement of paper PMC11001985.

compound: C#CCNC(=O)CCSSCCC(=O)NCCc1ccc(C=O)c(C=O)c1; test: lysine labeling ratio R10:1 (500 µM / 50 µM probe), SILAC-ABPP in living cells; higher = lower intrinsic lysine reactivity toward the probe, active = 2 or less; conditions: HeLa; probe concentrations 500 vs 50 µM
Procedure, shortened: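 The two probe levels, 50 µM and 500 µM, of an alkyne-tagged, disulfide-linked lysine probe were applied to living light and heavy SILAC HeLa cells in PBS at room temperature, and the labels were run in both forward and reverse orientation. Mixed lysates underwent biotin-azide click chemistry, trypsin digestion, neutravidin capture, DTT release and alkylation before LC-MS/MS on a TIMS-TOF Pro. R is the filtered median high-probe/low-probe MS1 peptide ratio for each lysine, summarised as the median over forward and reverse replicates. Nothing above 20 is reported; such values are set to 20.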

Sequence of UniProt Q9Y6N7 (Q9Y6N7 whole entry): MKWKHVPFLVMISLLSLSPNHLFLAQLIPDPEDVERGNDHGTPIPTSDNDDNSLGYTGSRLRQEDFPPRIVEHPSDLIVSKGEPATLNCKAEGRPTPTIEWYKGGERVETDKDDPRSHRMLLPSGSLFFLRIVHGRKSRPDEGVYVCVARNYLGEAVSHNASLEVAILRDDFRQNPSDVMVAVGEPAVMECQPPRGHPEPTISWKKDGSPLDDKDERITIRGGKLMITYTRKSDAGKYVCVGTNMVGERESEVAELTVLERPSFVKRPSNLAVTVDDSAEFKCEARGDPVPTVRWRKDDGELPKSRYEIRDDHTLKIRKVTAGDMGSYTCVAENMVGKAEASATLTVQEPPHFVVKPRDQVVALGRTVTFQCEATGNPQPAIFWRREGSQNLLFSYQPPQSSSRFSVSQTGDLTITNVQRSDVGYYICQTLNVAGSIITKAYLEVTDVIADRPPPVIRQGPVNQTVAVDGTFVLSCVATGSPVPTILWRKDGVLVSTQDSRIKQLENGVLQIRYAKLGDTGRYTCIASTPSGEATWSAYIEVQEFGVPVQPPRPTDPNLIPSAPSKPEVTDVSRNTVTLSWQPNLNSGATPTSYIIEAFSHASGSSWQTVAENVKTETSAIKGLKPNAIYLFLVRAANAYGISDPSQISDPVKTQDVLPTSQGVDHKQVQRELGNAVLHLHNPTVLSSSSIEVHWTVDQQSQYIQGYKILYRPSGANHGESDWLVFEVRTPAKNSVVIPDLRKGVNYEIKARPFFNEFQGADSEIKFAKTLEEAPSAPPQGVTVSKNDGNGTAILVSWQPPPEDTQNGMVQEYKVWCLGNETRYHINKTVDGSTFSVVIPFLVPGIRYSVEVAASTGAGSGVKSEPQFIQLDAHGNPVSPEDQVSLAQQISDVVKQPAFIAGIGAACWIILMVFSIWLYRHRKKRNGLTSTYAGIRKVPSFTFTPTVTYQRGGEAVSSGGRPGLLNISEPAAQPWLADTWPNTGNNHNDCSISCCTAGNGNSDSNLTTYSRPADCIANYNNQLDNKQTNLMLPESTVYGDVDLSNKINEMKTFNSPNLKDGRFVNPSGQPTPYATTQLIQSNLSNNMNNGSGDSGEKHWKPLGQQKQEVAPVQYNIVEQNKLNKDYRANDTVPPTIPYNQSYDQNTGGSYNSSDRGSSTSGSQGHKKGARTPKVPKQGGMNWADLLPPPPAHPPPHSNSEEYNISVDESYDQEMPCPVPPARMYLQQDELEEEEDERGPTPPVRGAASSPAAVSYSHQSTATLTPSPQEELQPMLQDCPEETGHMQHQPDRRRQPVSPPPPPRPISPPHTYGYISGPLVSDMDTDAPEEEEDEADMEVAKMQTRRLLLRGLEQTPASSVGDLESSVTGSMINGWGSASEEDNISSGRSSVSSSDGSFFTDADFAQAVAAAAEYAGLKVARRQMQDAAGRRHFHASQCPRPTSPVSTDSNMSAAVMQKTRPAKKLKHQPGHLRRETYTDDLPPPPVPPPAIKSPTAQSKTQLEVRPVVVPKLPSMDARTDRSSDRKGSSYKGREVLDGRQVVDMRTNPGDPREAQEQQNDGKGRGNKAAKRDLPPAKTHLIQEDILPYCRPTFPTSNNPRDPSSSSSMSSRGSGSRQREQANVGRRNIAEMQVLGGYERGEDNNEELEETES
Sequence of UniProt P11940 (P11940 whole entry): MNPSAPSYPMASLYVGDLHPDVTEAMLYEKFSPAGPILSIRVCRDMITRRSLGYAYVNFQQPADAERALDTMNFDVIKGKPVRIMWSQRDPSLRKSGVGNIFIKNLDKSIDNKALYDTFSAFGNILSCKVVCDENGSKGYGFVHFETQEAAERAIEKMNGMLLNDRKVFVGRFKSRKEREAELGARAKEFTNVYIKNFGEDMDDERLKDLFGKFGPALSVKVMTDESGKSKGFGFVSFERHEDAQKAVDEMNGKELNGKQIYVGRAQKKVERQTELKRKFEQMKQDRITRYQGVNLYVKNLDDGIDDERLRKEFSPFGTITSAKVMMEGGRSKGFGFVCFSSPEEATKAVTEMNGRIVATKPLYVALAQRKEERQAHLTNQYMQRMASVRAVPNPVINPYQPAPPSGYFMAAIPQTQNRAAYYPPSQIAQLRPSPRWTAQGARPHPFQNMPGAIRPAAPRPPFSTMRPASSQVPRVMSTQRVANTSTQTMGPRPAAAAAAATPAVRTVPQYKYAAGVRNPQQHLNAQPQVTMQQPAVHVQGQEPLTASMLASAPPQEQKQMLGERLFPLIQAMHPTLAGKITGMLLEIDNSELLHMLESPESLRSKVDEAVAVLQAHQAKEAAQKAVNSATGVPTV
Sequence of UniProt Q9NQC3 (Q9NQC3 whole entry): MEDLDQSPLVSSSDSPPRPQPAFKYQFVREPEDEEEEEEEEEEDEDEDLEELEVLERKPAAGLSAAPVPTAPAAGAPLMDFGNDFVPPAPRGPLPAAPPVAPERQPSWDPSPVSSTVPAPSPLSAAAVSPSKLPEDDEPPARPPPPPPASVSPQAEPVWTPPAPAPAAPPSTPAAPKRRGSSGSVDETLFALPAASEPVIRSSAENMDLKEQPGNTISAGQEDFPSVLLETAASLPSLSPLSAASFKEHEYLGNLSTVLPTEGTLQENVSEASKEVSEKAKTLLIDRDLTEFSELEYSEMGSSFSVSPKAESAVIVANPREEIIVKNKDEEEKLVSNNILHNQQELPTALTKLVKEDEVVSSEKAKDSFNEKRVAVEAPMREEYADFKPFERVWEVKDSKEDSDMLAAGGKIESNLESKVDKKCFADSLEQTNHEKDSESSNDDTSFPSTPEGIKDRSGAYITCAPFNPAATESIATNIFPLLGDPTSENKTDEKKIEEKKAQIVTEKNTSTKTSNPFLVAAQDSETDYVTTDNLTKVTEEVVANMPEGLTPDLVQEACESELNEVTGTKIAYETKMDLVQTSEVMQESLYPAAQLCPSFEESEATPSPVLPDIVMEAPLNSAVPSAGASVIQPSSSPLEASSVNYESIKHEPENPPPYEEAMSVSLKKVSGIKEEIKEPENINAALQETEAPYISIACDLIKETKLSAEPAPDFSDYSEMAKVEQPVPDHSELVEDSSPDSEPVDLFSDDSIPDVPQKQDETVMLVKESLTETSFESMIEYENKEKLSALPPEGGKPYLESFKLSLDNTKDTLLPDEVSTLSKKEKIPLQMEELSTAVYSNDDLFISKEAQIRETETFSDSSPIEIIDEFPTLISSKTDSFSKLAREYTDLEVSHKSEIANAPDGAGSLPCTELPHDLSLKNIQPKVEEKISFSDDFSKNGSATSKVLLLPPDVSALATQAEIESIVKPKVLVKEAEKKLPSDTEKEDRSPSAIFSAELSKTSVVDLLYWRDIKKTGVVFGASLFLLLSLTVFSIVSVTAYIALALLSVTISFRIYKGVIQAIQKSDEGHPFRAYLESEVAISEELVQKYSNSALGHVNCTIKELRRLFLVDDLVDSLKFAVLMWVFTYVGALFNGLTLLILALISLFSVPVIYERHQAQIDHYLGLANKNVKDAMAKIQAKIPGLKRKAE
Sequence of UniProt Q32P28 (Q32P28 whole entry): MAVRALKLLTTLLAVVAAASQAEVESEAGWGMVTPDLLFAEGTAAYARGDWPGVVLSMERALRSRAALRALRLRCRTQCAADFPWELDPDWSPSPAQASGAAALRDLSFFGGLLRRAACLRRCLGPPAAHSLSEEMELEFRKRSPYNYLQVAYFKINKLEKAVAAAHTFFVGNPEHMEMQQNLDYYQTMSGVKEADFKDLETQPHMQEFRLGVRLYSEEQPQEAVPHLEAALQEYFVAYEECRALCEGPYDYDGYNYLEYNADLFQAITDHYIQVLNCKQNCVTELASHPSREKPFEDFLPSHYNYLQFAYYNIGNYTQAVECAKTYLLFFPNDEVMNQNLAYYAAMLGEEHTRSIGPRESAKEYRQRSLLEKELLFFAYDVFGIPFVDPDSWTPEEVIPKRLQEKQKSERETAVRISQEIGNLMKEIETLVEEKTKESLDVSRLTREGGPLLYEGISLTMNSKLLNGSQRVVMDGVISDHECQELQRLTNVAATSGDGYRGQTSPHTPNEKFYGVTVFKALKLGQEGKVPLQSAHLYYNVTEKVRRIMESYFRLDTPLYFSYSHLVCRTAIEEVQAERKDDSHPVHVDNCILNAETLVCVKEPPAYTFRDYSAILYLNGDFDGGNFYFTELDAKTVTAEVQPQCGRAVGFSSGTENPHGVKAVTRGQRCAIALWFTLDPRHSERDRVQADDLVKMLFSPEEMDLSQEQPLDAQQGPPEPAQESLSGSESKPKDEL
Sequence of UniProt P05787 (P05787 whole entry): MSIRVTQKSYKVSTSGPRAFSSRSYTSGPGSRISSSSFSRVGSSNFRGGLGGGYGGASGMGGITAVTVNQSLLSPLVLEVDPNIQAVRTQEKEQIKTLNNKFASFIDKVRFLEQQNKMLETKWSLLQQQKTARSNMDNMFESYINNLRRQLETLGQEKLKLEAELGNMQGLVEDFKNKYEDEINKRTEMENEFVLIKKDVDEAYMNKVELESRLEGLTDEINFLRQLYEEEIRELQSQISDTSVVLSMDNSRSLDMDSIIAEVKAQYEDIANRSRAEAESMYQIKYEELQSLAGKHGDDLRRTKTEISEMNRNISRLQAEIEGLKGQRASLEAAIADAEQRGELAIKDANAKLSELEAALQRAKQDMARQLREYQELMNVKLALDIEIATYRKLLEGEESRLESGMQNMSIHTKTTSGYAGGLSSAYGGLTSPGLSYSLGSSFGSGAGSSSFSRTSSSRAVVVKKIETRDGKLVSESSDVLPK
Sequence of UniProt P47756 (P47756 whole entry): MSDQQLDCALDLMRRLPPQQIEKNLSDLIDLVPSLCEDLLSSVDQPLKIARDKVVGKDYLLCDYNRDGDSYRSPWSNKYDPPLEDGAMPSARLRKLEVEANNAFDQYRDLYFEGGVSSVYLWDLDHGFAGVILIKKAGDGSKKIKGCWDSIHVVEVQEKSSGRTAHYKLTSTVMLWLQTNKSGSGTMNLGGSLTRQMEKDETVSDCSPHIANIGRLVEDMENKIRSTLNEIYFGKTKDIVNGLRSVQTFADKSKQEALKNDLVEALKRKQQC
Sequence of UniProt P61604 (P61604 whole entry): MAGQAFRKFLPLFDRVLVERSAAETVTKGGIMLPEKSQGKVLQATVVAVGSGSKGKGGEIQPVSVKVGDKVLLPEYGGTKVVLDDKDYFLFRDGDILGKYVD

| Target | lysine labeling ratio R10:1 |
| --- | --- |
| AGRN (lysine site: K77) (UniProt O00468) | 1.69 (active) |
| HSPE1 (lysine site: K8) (UniProt P61604) | 4.22 (inactive) |
| TFPI (lysine site: K102) (UniProt P10646) | 7.9 (inactive) |
| SLC25A5 (lysine site: K147) (UniProt P05141) | 4.57 (inactive) |
| PABPC1 (lysine site: K157) (UniProt P11940) | 1.38 (active) |
| UniProt Q15149 (lysine site: K1896) | 5.17 (inactive) |
| SPTAN1 (lysine site: K2184) (UniProt Q13813) | 5.14 (inactive) |
| SEMA4D (lysine site: K219) (UniProt Q92854) | 2.27 (inactive) |
| RTN4 (lysine site: K1066) (UniProt Q9NQC3) | 3.4 (inactive) |
| LMO7 (lysine site: K1456) (UniProt Q8WWI1) | 1.37 (active) |
| NRP1 (lysine site: K231) (UniProt O14786) | 5.85 (inactive) |
| FSCN1 (lysine site: K220) (UniProt Q16658) | 4.2 (inactive) |
| UniProt Q9NYQ6 (lysine site: K1830) | 0.925 (active) |
| UniProt P25705 (lysine site: K434) | 1.73 (active) |
| RAB8A (lysine site: K197) (UniProt P61006) | 2.44 (inactive) |
| STMN1 (lysine site: K128) (UniProt P16949) | 2.8 (inactive) |
| RPS3A (lysine site: K56) (UniProt P61247) | 1.81 (active) |
| TFRC (lysine site: K358) (UniProt P02786) | 1.48 (active) |
| ANXA1 (lysine site: K214) (UniProt P04083) | 6.33 (inactive) |
| FLNA (lysine site: K2000) (UniProt P21333) | 1.14 (active) |

| Target | lysine labeling ratio R10:1 |
| --- | --- |
| SLC9A6 (lysine site: K61) (UniProt Q92581) | 4.56 (inactive) |
| UniProt P05787 (lysine site: K130) | 9.55 (inactive) |
| CCT7 (lysine site: K320) (UniProt Q99832) | 2.53 (inactive) |
| ATP2A2 (lysine site: K169) (UniProt P16615) | 7.34 (inactive) |
| UniProt P14618 (lysine site: K498) | 1.49 (active) |
| UniProt Q12891 (lysine site: K148) | 1.46 (active) |
| UniProt P02533 (lysine site: K405) | 7.37 (inactive) |
| IGSF3 (lysine site: K888) (UniProt O75054) | 4.12 (inactive) |
| COL5A1 (lysine site: K605) (UniProt P20908) | 2.05 (inactive) |
| RPL35A (lysine site: K95) (UniProt P18077) | 3.1 (inactive) |
| SLC3A2 (lysine site: K257) (UniProt P08195) | 1.64 (active) |
| UniProt Q32P28 (lysine site: K363) | 4.24 (inactive) |
| CAPZB (lysine site: K57) (UniProt P47756) | 1.35 (active) |
| TM9SF2 (lysine site: K495) (UniProt Q99805) | 4.38 (inactive) |
| ROBO1 (lysine site: K503) (UniProt Q9Y6N7) | 7.35 (inactive) |
| ARL6IP5 (lysine site: K31) (UniProt O75915) | 0.953 (active) |
| MYO1C (lysine site: K404) (UniProt O00159) | 1.66 (active) |
| FASN (lysine site: K1927) (UniProt P49327) | 1.05 (active) |
| ROBO1 (lysine site: K214) (UniProt Q9Y6N7) | 4.58 (inactive) |
| RPL5 (lysine site: K284) (UniProt P46777) | 1.68 (active) |
